Records with an inconclusive call do not appear. A call without a number means that no potency is given here. Calls of active or inactive are those of the source. Unless noted, calls follow the shape of the dose curve; as a rule, active = well fitted curve in the direction sought with a large enough effect; inconclusive = small, poorly fitted or top-dose-only effect, or another doubt; inactive = no such curve, though single readings can be large; an effect the other way counts as inactive or inconclusive. Numbered stars: 1 amine (or outer) side, 2 acyl side, 3 side chain; on linkers, the order of the positions; unused ones are H or OH. Bridge positions count the residues as written; N and C are the ends. Square brackets hold non-standard residues; d marks the D form. Peptide text beside a SMILES is read from it. * marks the point of attachment. ξ: configuration not given here. ΔAla(Z-3-ureido) = NC(=O)N/C=C(\N)C(=O)O; ξDab(CH2SO3H) = NC(CCNCS(=O)(=O)O)C(=O)O; X2 = NC1=NC(O)CC(C(N[*:1])C(=O)[*:2])N1; Heptanoyl(6-Me) = CC(C)CCCCC(=O)*; ξβ3hOrn = NCCCC(N)CC(=O)*; Orn = NCCC[CH](N)C(=O)O; Dab = NCC[CH](N)C(=O)O; Dap = NC[CH](N)C(=O)O
Tests used:
[1] = S16 Schwann cell viability assay (CellTiter-Glo assay) (AID 624031); also: nearly all actives have a fitted effect of over 70% in size; also: potency is read from the fitted curve at half-maximal effect
In short: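 Cells were seeded at 500-750 per well in phenol red-free DMEM with 10% FBS and left overnight. Compounds or DMSO were pinned in, incubation ran 24 h at 37 °C/5% CO2, then CellTiter-Glo reagent was added and luminescence measured.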

[2] = S16 Schwann cell PMP22 intronic element beta-lactamase assay (AID 624044; calls by dose curve; also: nearly all actives have a fitted effect of over 15% in size; also: potency is read from the fitted curve at half-maximal effect)
In short: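 Beta-lactamase reporter under a PMP22 intronic regulatory element in stable S16 rat Schwann cells; 24 h compound exposure. 460 nm blue signal normalized between DMSO (0%) and potassium clavulanate, with 535 nm FRET tracking viability; curves classed by r2 and response.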

[3] = tested on: CP215; test: qHTS profiling for inhibitors of Plasmodium falciparum proliferation (AID 504749); also: nearly all actives have a fitted effect of over 60% in size; also: potency is read from the fitted curve at half-maximal effect; details: P. falciparum in erythrocytes, SYBR Green DNA, 72 h; series mostly up to 28.7 µM
In short: (§1)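 In a 72 h erythrocytic culture (37 C, humidified, 5% CO2) at 2.5% hematocrit and 0.3% starting parasitemia, compounds were tested; SYBR Green I in detergent lysis buffer stained parasite DNA overnight.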

[4] = tested on: CP260; test: as above; details: P. falciparum in erythrocytes, SYBR Green DNA, 72 h; series mostly up to 28.7 µM
In short: as §1

[5] = tested on: DIV14; test: as above; details: P. falciparum in erythrocytes, SYBR Green DNA, 72 h; series mostly up to 28.7 µM
In short: as §1

[6] = tested on: DIV17; test: as above; details: P. falciparum in erythrocytes, SYBR Green DNA, 72 h; series mostly up to 28.7 µM
In short: as §1

[7] = tested on: ICS; test: as above; details: P. falciparum in erythrocytes, SYBR Green DNA, 72 h; series mostly up to 28.7 µM
In short: as §1

[8] = tested on: W2; test: as above; details: P. falciparum in erythrocytes, SYBR Green DNA, 72 h; series mostly up to 28.7 µM
In short: as §1

[9] = molecular target: Luciferin 4-monooxygenase (Photinus pyralis) (UniProt P08659); test: Biochemical firefly luciferase enzyme assay for NPC (AID 624030); also: nearly all actives have a fitted effect of over 70% in size; also: potency is read from the fitted curve at half-maximal effect
Chain of Luciferin 4-monooxygenase (Photinus pyralis) (P08659 whole entry, looked up): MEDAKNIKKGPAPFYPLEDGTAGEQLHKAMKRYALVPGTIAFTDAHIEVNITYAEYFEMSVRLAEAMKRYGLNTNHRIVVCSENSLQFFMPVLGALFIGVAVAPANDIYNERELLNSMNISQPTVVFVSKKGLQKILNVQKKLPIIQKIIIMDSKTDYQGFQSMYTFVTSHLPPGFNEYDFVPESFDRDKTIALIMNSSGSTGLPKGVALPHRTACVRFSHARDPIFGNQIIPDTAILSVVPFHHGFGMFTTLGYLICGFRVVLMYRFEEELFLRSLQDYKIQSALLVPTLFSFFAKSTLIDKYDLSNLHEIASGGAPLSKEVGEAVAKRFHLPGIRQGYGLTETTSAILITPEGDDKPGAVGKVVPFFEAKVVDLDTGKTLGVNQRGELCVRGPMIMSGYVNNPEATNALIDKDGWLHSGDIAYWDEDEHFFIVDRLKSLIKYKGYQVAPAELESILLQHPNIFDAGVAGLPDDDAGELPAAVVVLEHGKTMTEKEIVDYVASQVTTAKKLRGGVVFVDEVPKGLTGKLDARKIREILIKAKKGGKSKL
In short: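 Direct inhibition of firefly luciferase enzyme (10 nM final, 50 mM Tris Acetate) assessed by luminescence within 5 minutes. Percent activity scaled between DMSO and PTC124 positive control, with concentration-effect curves classified by fit quality and response.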

[10] = molecular target: Mitogen-activated protein kinase 10 (Mus musculus) (UniProt Q61831); test: JNK3 AlphaScreen Assay (AID 530; active = well fitted curve in either direction with a large enough effect, not every such curve was filed as active;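 also: kinase came from lysate of stimulated human HepG2 cells; signal reports phosphorylation of biotinylated GST-cJun 1-79 at Ser73 with 10 µM ATP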)
In short: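 Kinase buffer: 20 mM Tris-HCl pH 7.6, 10 mM MgCl2, 1 mM DTT, 0.1 mM Na3VO4, 0.01% Tween-20; ATP 10 uM. Substrate biotin-GST-cJun(1-79), enzyme from activated HepG2 lysates. Detection by Ser73 phospho-antibody AlphaScreen.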

CC(C)C[C@H](NC(=O)[C@@H](Cc1c[nH]c2ccccc12)NC(=O)[C@@H](Cc1ccc(O)cc1)NC(=O)[C@@H](CO)NC(=O)[C@@H](Cc1c[nH]c2ccccc12)NC(=O)C(Cc1cnc[nH]1)NC(=O)C1CCC(=O)N1)C(=O)N[C@@H](CCCN=C(N)N)C(=O)N1CCC[C@@H]1C(=O)NCC(N)=O (some centres not stated)
Potency [1]: inactive
Potency [2]: inactive
Potency [3]: inactive
Potency [4]: inactive
Potency [5]: inactive
Potency [6]: inactive
Potency [7]: inactive
Potency [8]: inactive

Cn1cc(O)nc1NC(=O)Nc1cccc(Cl)c1
Potency [9]: inactive
Potency [1]: inactive
Potency [2]: inactive
Potency [3]: inactive
Potency [4]: inactive
Potency [5]: inactive
Potency [6]: inactive
Potency [7]: inactive
Potency [8]: inactive

CC(C)CC(NC(=O)C(COC(C)(C)C)NC(=O)C(Cc1ccc(O)cc1)NC(=O)C(CO)NC(=O)C(Cc1c[nH]c2ccccc12)NC(=O)C(Cc1cnc[nH]1)NC(=O)C1CCC(=O)N1)C(=O)NC(CCCN=C(N)N)C(=O)N1CCCC1C(=O)NNC(N)=O (configuration not stated)
Potency [9]: inactive
Potency [1]: inactive
Potency [3]: inactive
Potency [5]: inactive
Potency [6]: inactive
Potency [7]: inactive
Potency [8]: inactive

CCC(C)C1NC(=O)C(Cc2ccc(O)cc2)NC(=O)C(N)CSSCC(C(=O)N2CCCC2C(=O)NC(CC(C)C)C(=O)NCC(N)=O)NC(=O)C(CC(N)=O)NC(=O)C(CCC(N)=O)NC1=O (configuration not stated)
Potency [9]: inactive
Potency [3]: inactive
Potency [4]: inactive
Potency [5]: inactive
Potency [6]: inactive
Potency [7]: inactive
Potency [8]: inactive

CCC1NC(=O)C(NC(=O)c2ncccc2O)C(C)OC(=O)C(c2ccccc2)NC(=O)C2CC(=O)CCN2C(=O)C(Cc2ccccc2)N(C)C(=O)C2CCCN2C1=O (configuration not stated)
Potency [9]: inactive
Potency [1]: inactive
Potency [2]: inactive
Potency [3]: inactive
Potency [4]: inactive

O=C(OCC1OC(OC(=O)c2cc(O)c(O)c(OC(=O)c3cc(O)c(O)c(O)c3)c2)[C@@H](OC(=O)c2cc(O)c(O)c(OC(=O)c3cc(O)c(O)c(O)c3)c2)C(OC(=O)c2cc(O)c(O)c(OC(=O)c3cc(O)c(O)c(O)c3)c2)C1OC(=O)c1cc(O)c(O)c(OC(=O)c2cc(O)c(O)c(O)c2)c1)c1cc(O)c(O)c(OC(=O)c2cc(O)c(O)c(O)c2)c1 (some centres not stated)
Potency [9]: 12.8 µM (active)
Potency [1]: 20.3 µM (active)
Potency [2]: 22.4 µM (active)
Potency [3]: 3.79 µM (active)
Potency [4]: 3.55 µM (active)
Potency [5]: 3.79 µM (active)
Potency [6]: 2.69 µM (active)
Potency [7]: 2.51 µM (active)
Potency [8]: 1.51 µM (active)

CC(C)CC1NC(=O)C(CCCN)NC(=O)C(C(C)C)NC(=O)C2CCCN2C(=O)C(Cc2ccccc2)NC(=O)C(CC(C)C)NC(=O)C(CCCN)NC(=O)C(C(C)C)NC(=O)C2CCCN2C(=O)C(Cc2ccccc2)NC1=O (configuration not stated) (cyclo(FPV[Orn]LFPV[Orn]L); configuration not given here)
Potency [1]: 4.55 µM (active)
Potency [2]: 12.6 µM (active)
Potency [3]: 0.0011 µM (active)
Potency [4]: 0.0009 µM (active)
Potency [7]: 0.0003 µM (active)
Potency [8]: 0.0002 µM (active)

CCC(C)C1NC(=O)C(CCNCS(=O)(=O)O)NC(=O)C(NC(=O)C(CCNCS(=O)(=O)O)NC(=O)C(NC(=O)C(CCNCS(=O)(=O)O)NC(=O)CCCCC(C)C)C(C)O)CCNC(=O)C(C(C)O)NC(=O)C(CCNCS(=O)(=O)O)NC(=O)C(CCNCS(=O)(=O)O)NC(=O)C(C(C)CC)NC1=O (configuration not stated) ({Heptanoyl(6-Me)}-[ξDab(CH2SO3H)]T[ξDab(CH2SO3H)][Dab][ξDab(CH2SO3H)]II[ξDab(CH2SO3H)][ξDab(CH2SO3H)]T; lactam 4-C; configuration not given here)
Potency [9]: inactive
Potency [1]: inactive
Potency [2]: inactive
Potency [5]: inactive
Potency [6]: inactive
Potency [7]: inactive
Potency [8]: inactive

NCCCC(N)CC(=O)NC1CNC(=O)C(C2CC(O)N=C(N)N2)NC(=O)/C(=C/NC(N)=O)NC(=O)C(CO)NC(=O)C(CO)NC1=O (stereo not drawn) (ξβ3hOrn-[Dap]SS[ΔAla(Z-3-ureido)][X2]; lactam 1-C; configuration not given here)
Potency [9]: inactive
Potency [1]: inactive
Potency [2]: inactive
Potency [4]: inactive
Potency [8]: inactive

COc1ccc(-c2nc3ccc(C4=C(C)CC(=O)NN4)cc3[nH]2)cc1
Potency [2]: inactive
Potency [4]: inactive

CC1(C)C(/C=C/C=C/C=C/C=C2\N(CCCCS(=O)(=O)O)c3ccc4ccccc4c3C2(C)C)=[N+](CCCCS(=O)(=O)[O-])c2ccc3ccccc3c21
Potency [9]: 28.7 µM (active)
Potency [1]: inactive
Potency [2]: inactive
Potency [3]: inactive
Potency [5]: inactive
Potency [6]: inactive
Potency [7]: inactive

CCC(Oc1ccccc1)C(=O)NC1C(=O)N2C1SC(C)(C)C2C(=O)O (configuration not stated)
Potency [1]: inactive
Potency [2]: inactive
Potency [3]: inactive
Potency [4]: inactive
Potency [6]: inactive
Potency [7]: inactive
Potency [8]: inactive

CC(C)C(NC(=O)C(CC(=O)O)NC(=O)C(CCCCN)NC(=O)C(N)CCCN=C(N)N)C(=O)NC(Cc1ccc(O)cc1)C(=O)O (configuration not stated) (H-RKDVY-OH; configuration not given here)
Potency [9]: inactive
Potency [1]: inactive
Potency [2]: inactive
Potency [3]: inactive
Potency [5]: inactive
Potency [6]: inactive
Potency [7]: inactive
Potency [8]: inactive

O=C(O)c1ccccc1-c1c2cc(Br)c(=O)c(Br)c-2oc2c(Br)c(O)c(Br)cc12
Potency [2]: inactive
Potency [3]: inactive
Potency [4]: inactive
Potency [5]: inactive
Potency [6]: inactive
Potency [7]: inactive

C=CC1=C(C(=O)O)N2C(=O)[C@@H](NC(=O)C(N=O)c3csc(N)n3)[C@H]2SC1 (some centres not stated)
Potency [9]: inactive
Potency [1]: inactive
Potency [2]: inactive
Potency [3]: inactive
Potency [4]: inactive
Potency [5]: inactive
Potency [6]: inactive
Potency [7]: inactive

CNCC(=O)NC(CCCN=C(N)N)C(=O)NC(C(=O)NC(Cc1ccc(O)cc1)C(=O)NC(C(=O)NC(Cc1cnc[nH]1)C(=O)N1CCCC1C(=O)NC(C)C(=O)O)C(C)C)C(C)C (configuration not stated)
Potency [1]: inactive
Potency [3]: inactive
Potency [4]: inactive
Potency [5]: inactive
Potency [6]: inactive
Potency [7]: inactive
Potency [8]: inactive

CC1CC2C3CCC4=CC(=O)C=C[C@@]4(C)[C@]3(F)C(O)C[C@]2(C)[C@]1(O)C(=O)COP(=O)(O)O (some centres not stated)
Potency [9]: inactive

C[N+]1(C)C2CCC1CC(OC(=O)C(O)c1ccccc1)C2 (configuration not stated)
Potency [9]: inactive

CN(C)c1ccc(O)c2c1C[C@@H]1C[C@H]3C(N(C)C)C(=O)C(C(N)=O)=C(O)[C@@]3(O)C(=O)C1=C2O (some centres not stated)
Potency [9]: inactive

COC(=O)C1(Cc2ccccc2)C=C2C(=C(c3ccccc3)C(=O)C2C)CN1 (configuration not stated)
outcome [10]: inactive
